The source made the active and inactive calls. The calls were made as follows: active = hit-call score of the fitted dose curve at least 0.9, where 1 is the maximum; inactive = score below 0.9.

Read-out in the assay: Bcl-2 (BAX) gene, BAX (gene 581)
In words: LTEA_HepaRG_BAX: Life Technologies and Expression Analysis (LTEA) Assay for Bcl-2 (BAX) gene using HepaRG (AID 2283470). To be noted: mRNA level, 48 h; actives raise or lower the signal. On the procedure: LTEA_HepaRG is a cell based, multiplexed-readout assay that uses HepaRG, a human liver cell line, with measurements taken at 48 hours after chemical dosing on a 96-well plate.LTEA_HepaRG_BAX is one of 102 assay component(s) measured in the LTEA HepaRG cell culture assay. It is a marker of Cell proliferation, survival, death.Data from the assay component LTEA_HepaRG_BAX was analyzed into 1 endpoint. This assay endpoint, LTEA_HepaRG_BAX, was analyzed with bidirectional fitting relative to DMSO as the negative control and baseline of activity. Using a type of inducible reporter, measures of mRNA induction for gain or loss-of-signal activity can be used to understand regulation of transcription factor activity. To generalize the intended target to other relatable targets, this assay endpoint is annotated to the cell cycle intended target family, where the subfamily is Cell proliferation, survival, death.
A total of 1060 chemcials from the ToxCast library were tested in eight-point concentration-response experiments. Cell culture and cytotoxicity assays were conducted at Thermo Fisher Scientific's Custom Services facility (Madison, WI). A single lot of human HepaRG cells (Thermo Fisher Scientific, Frederick, MD) was used for the cell culture experiments. 96-well format collagen type I coated plates of human HepaRG cells were prepared using established methods. Briefly, cryopreserved HepaRG cells were thawed, plated at a density of approximately 100,000 cells/well in HepaRG Thaw, Plate, and General Purpose media (HPRG770, Thermo Fisher Scientific), and incubated for 48 hours. 0.5% DMSO was selected as vehicle control to balance the requisite need of DMSO in HepaRG cultures to maintain differentiation (for example, baseline metabolism, proportions of hepatocytes vs. cholangiocytes), while enabling further hepatic receptor pathway activation (for example, PXR and CAR) in response to chemical exposure. 48 hours after plating, the culture medium was replaced with HepaRG Serum-Free Incudtion Media. Cells were exposed to each test chemical in duplicate and maintained in CO2 incubators for another 48 hours. Chemical plates were thawed to room temperature and 200x concentrations of treatment groups were prepared. 8-point conentration-reponse curves were made with the highest exposure at 100 uM, followed by half-log dilutions, all in 0.5% DMSO. Each test plate contained variouse controls, induction positive controls (1mM phenobarbital), cytotoxicity positive controls ([…] aflatoxin B1), vehicle controls (0.5% DMSO), and total lysis controls (0.5% DMSO). Cell morphology images were taken using an Essen IncuCyte FLR automated microscope, with six 96-well plates imaged in about 24 minutes. Images were captured and exported and JPEG files. Spent culture media was transfered to black-well plates for the LDH assay, and remaining media was sorted at -80 C for later use. Cells were treated with RLT buffer and frozen until shipped for gene expression analysis. Total RNA was isolated from the cell suspension in 75 uL of Buffer RLT (Qiagen, Germantown, MD 20874) by Quintiles/Expression Analysis (Durham, NC) using a custom isolation procedure. Total RNA from each plate well was transferred to a preamplification plate. Fluidigm's 96.96 Dynamic ArrayTM (Fluidigm, Amsterdam, the Netherlands) technology was used for gene expression analyses by quantitative reverse transcription polymerase chain reaction (qRT-PCR, performed by Quintiles/Expression Analysis, Durham, NC)89. Standard TaqManTM Assays (Applied Biosystems/ThermoFisher Scientific, Foster City, CA) were used to assess the expression of 93 genes selected based on their selectivity and sensitivity to important hepatic receptors known to be modulated by environmental chemicals; importance in human hepatocyte functionality; and hepatotoxicity. […]
With `CC(C)c1cccc(C(C)C)c1N1C(=O)c2ccc(O)cc2C1=O`, the AC50 was 50 µM (active). As to `CCOCCOCCOCCO`, the compound was classed as inactive.

As for `O=C(O)CC(O)C(=O)O` (stereo not given), the call was inactive. Still for that read-out and setting: in the case of `CC(C)=CCCC(C)=CC=O` it was “inactive”; in that of `Nc1nc2ncc(CNc3ccc(C(=O)N[C@@H](CCC(=O)O)C(=O)O)cc3)nc2c(=O)[nH]1`, “inactive”.

Consider `CN(C)c1ccc(Cc2ccc(N(C)C)cc2)cc1`, for which the call was inactive.

In the case of `CCCC(=O)OCC`, the call was inactive. Consider `Cn1cnc([N+](=O)[O-])c1Sc1ncnc2nc[nH]c12`, for which the AC50 is 8.77 µM (active).

In the case of `COC(=O)CC(=O)OC`, the outcome was inactive.

Take `CCOC(=O)COc1ccc2c(c1)CC(NCC(O)c1cccc(Cl)c1)CC2` (stereo not given): the call was inactive.

Turning to `CCCCCCCCO`, the outcome was inactive. For `CC1=CC(=O)CC(C)(C)C1`, the result was inactive. With `Cn1c(=O)c2c(ncn2C)n(C)c1=O`, the compound was called inactive. On the same count and under the same terms, in the case of `CCNc1ccccc1` it was “inactive”; in that of `CCN(C(=O)c1cc(C)cc(OC[C@H](C)Nc2ccncc2)c1)C(C)C`, “inactive”. For `CNS(=O)(=O)c1cc(C(=O)N2CCC(CCN3C4CCC3CC(n3c(C)nc5ccccc53)C4)(c3cccc(F)c3)CC2)c(Cl)cc1F` (stereo not given), the call was inactive. Consider `O=c1n(CC2CO2)c(=O)n(CC2CO2)c(=O)n1CC1CO1` (stereo not given), for which the AC50 is 83.4 µM (active).

Take `CC(C)CCO`: the outcome was inactive.

Take `O=c1[nH]c2ccc(S(=O)CCN3CCC(Cc4ccc(F)cc4)CC3)cc2o1` (stereo not given): the compound was classed as inactive. For `O=C1CCCCCN1`, the compound was called inactive. Same read-out and setting: to `CCCCCCCCCCCCc1ccccc1` belongs “inactive”; to `O=C(O)CCN(C1(C(=O)NO)CCCC1)S(=O)(=O)c1ccc(Oc2ccc(F)cc2)cc1`, “inactive”; to `O=C(OC[C@H]1O[C@@H](OC(=O)c2cc(O)c(O)c(OC(=O)c3cc(O)c(O)c(O)c3)c2)[C@H](OC(=O)c2cc(O)c(O)c(OC(=O)c3cc(O)c(O)c(O)c3)c2)[C@@H](OC(=O)c2cc(O)c(O)c(OC(=O)c3cc(O)c(O)c(O)c3)c2)[C@@H]1OC(=O)c1cc(O)c(O)c(OC(=O)c2cc(O)c(O)c(O)c2)c1)c1cc(O)c(O)c(OC(=O)c2cc(O)c(O)c(O)c2)c1`, “inactive”. On the same count and under the same terms, to `Clc1nc(Cl)c(Cl)c(Cl)c1Cl` belongs “inactive”; to `CC[C@H]1CC[C@H](NCc2cc3c(cc2OC)[C@H]2C[C@H]2C(=O)N3C)[C@H](c2ccccc2)N1`, “inactive”; to `O=C(NS(=O)(=O)/C=C/c1ccccc1)c1ccc(F)cc1Cl`, “inactive”. On to `Cc1[nH]cnc1C[C@H]1CCc2c(C)c3ccccc3n2C1=O`, for which the AC50 was 28 µM (active). `O=P(OC(CCl)CCl)(OC(CCl)CCl)OC(CCl)CCl`: the AC50 was 84.5 µM (active). For the compound `Oc1ccc2c(c1)-c1ccccc1C2`, the compound was classed as inactive. On the same count and under the same terms, to `CCCCCCc1ccc(O)cc1O` belongs “inactive”. The same measure, in the same setting: to `CCCCC(CC)COC(=O)CCCCCCCCC(=O)OCC(CC)CCCC` (stereo not given) belongs “inactive”; to `CC1(C)C(=O)N(Br)C(=O)N1Br`, “inactive”; to `Nc1cccc(N)c1`, “inactive”. For `C1N2CN3CN1CN(C2)C3`, the compound was called inactive.

For `CC(C)=CCC/C(C)=C/CO`, the compound was called inactive. The same measure, in the same setting: to `CNCc1ccc(NC(=O)c2c[nH]c3c2C(=O)CCC3)cc1` belongs “inactive”; to `CCOC(=O)c1ccc(C2CCC(NC[C@H](O)COc3ccc(O)c(NS(C)(=O)=O)c3)CC2)cc1` (stereo not given in full), “inactive”. Still for that read-out and setting: in the case of `COCCOc1cc2cc(C(=O)NC3CCN(C(C)C)CC3)n(CC(=O)Nc3ccc(Cl)cn3)c2cn1` it was “inactive”; in that of `Cc1ccc(C)c(O)c1`, “inactive”; in that of `CCOCCO`, “inactive”.

By AC50 is commonly meant the concentration at which the activity in the assay is half-maximal.

The values above are taken from PubChem BioAssay (EPA / NIEHS).
